Test results as given in PubChem BioAssay (EPA / NIEHS).
Active and inactive are the calls of the source. Rule for the calls: active = hit-call score of the fitted dose curve at least 0.9, where 1 is the maximum; inactive = score below 0.9.

Legend:
[1] = molecular target: Bile acid receptor (Homo sapiens) (UniProt Q96RI1); assay: ATG_IR1_CIS: Attagene CIS-FACTORIAL HepG2 Assay for human Nuclear Receptor Subfamily 1 Group H Member 4 (NR1H4), IR1 submotif (AID 2282946); settings: IR1 reporter transcription, actives raise or lower the signal
Chain of Bile acid receptor (Homo sapiens) (Q96RI1 whole entry, looked up): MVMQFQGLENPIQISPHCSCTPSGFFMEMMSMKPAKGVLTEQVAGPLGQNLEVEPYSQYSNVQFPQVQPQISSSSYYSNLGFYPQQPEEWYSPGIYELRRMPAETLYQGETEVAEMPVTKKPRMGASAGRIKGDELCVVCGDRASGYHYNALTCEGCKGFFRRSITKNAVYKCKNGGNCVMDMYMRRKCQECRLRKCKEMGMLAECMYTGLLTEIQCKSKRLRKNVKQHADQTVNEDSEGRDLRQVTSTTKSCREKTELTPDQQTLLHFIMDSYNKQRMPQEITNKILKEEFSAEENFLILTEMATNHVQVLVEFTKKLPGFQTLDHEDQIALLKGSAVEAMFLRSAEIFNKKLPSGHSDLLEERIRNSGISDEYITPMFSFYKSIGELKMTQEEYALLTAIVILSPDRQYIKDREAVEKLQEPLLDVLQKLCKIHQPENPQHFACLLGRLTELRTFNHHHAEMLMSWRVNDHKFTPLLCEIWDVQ
In short: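 Readout: reporter transcript levels by RT-PCR with fluorescent capillary electrophoresis, from HepG2 cells transiently transfected with multiplexed cis-regulated reporters and dosed 24 h. Gain- or loss-of-signal fitted versus DMSO negative control.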

[2] = ATG_GRE_CIS: Attagene CIS-FACTORIAL HepG2 Assay for human Glucocorticoid Response Elements (GRE) (AID 2282947); settings: HepG2 GRE cis-reporter, Attagene multiplex mRNA; actives raise or lower the signal
In short: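 Cells (HepG2) bearing transfected cis-promoter reporter transcription units were treated with chemical for 24 hours. Reporter mRNA was measured via RT-PCR with capillary electrophoresis, and activity was fitted in both directions relative to DMSO.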

[3] = ATG_ISRE_CIS: Attagene CIS-FACTORIAL HepG2 Assay for human Interferon Regulatory Factor 1 (IRF1) binding to an Interferon-Stimulated Response Element (ISRE) (AID 2282948); settings: HepG2 ISRE cis-reporter (Attagene), mRNA transcription readout; actives raise or lower the signal
In short: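 Endogenous transcription factor activity read as reporter transcript abundance via RT-PCR and capillary electrophoresis. HepG2 cells transiently transfected, 24 h chemical exposure. Gain or loss fitted against DMSO baseline.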

[4] = ATG_M_32_CIS: Attagene CIS-FACTORIAL HepG2 Assay for M32 Transcription Factor (Internal Marker) (AID 2282949); settings: HepG2 Attagene cis-factorial M32 reporter, mRNA; actives raise or lower the signal;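 note: background control marker of the multiplexed CIS panel rather than a real target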
In short: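 HepG2 transfectants (cis-regulated reporter transcription units) dosed 24 h. Reporter mRNA by RT-PCR plus CE, analysed as gain or loss relative to DMSO.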

[5] = ATG_M_06_CIS: Attagene CIS-FACTORIAL HepG2 Assay for M06 Transcription Factor (Internal Marker) (AID 2282950); settings: HepG2 Attagene CIS-FACTORIAL M06 internal marker reporter; actives raise or lower the signal
In short: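 Cells (HepG2, transiently carrying cis-driven reporter units) receive chemical for 24 h before RNA isolation. Reporter cDNA is PCR-amplified, FAM-labelled by primer extension, HpaI-digested and sized on a capillary analyser.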

[6] = molecular target: Hypoxia-inducible factor 1-alpha (Homo sapiens) (UniProt Q16665); assay: ATG_HIF1a_CIS: Attagene CIS-FACTORIAL HepG2 Assay for human Hypoxia Inducible Factor 1 (HIF1A) (AID 2282951); settings: HepG2 Attagene cis-factorial HIF1a reporter transcription; actives raise or lower the signal
Chain of Hypoxia-inducible factor 1-alpha (Homo sapiens) (Q16665 whole entry, looked up): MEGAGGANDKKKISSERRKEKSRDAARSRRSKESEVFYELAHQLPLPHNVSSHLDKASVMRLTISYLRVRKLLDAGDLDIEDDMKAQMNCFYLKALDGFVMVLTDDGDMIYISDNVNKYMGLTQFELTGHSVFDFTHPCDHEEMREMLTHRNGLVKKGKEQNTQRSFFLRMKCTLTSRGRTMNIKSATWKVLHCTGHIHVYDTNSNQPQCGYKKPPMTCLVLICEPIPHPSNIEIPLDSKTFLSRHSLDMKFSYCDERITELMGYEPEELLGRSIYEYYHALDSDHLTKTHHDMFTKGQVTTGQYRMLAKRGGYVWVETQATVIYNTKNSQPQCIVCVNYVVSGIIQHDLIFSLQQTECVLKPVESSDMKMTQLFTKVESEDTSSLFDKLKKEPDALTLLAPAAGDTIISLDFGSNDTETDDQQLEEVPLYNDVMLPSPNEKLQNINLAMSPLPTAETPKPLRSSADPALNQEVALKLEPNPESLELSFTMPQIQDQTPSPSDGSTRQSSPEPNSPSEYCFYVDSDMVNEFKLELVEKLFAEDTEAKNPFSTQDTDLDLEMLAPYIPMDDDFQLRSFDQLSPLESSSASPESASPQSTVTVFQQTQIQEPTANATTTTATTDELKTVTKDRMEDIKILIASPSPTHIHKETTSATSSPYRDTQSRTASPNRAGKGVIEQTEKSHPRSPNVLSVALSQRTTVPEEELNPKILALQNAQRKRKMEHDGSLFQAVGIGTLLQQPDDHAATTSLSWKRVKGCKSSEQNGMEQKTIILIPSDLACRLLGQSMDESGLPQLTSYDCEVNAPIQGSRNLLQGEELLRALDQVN
In short: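 HepG2 cells transiently transfected with multiplexed cis-promoter reporter units; reporter mRNA read 24 h after dosing by RT-PCR, 6-FAM primer-extension labelling, HpaI digestion and capillary electrophoresis. Bidirectional fit versus DMSO baseline.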

[7] = molecular target: Hepatocyte nuclear factor 6 (Homo sapiens) (UniProt Q9UBC0); assay: ATG_HNF6_CIS: Attagene CIS-FACTORIAL HepG2 Assay for human Hepatocyte Nuclear Factor 6 (HNF6) (AID 2282952); settings: HepG2 Attagene cis-factorial HNF6 reporter transcription; actives raise or lower the signal
Chain of Hepatocyte nuclear factor 6 (Homo sapiens) (Q9UBC0 whole entry, looked up, the tested form may be a part): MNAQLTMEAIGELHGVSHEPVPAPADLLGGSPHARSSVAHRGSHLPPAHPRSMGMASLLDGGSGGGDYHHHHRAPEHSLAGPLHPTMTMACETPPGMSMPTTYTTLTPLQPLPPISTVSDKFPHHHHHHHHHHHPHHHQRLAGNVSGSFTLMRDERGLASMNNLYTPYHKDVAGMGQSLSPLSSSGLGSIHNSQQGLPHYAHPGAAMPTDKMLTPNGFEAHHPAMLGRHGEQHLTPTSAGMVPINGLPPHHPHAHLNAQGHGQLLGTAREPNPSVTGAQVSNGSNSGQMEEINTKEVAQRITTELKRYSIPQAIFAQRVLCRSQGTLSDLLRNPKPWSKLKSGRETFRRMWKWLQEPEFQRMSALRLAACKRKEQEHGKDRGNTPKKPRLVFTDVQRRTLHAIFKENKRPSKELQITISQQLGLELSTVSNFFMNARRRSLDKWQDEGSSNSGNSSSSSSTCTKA
In short: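 Twenty-four-hour chemical treatment of reporter-transfected HepG2 cells precedes RNA isolation, DNase-treated reverse transcription and PCR of reporter sequences. Labelled fragments are sized by capillary electrophoresis and fitted bidirectionally versus DMSO.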

[8] = molecular target: Heat shock factor protein 1 (Homo sapiens) (UniProt Q00613); assay: ATG_HSE_CIS: Attagene CIS-FACTORIAL HepG2 Assay for human Heat Shock Transcription Factor 1 (HSE) (AID 2282953); settings: HepG2 HSE cis-reporter, Attagene RNA transcription; actives raise or lower the signal
Chain of Heat shock factor protein 1 (Homo sapiens) (Q00613 whole entry, looked up): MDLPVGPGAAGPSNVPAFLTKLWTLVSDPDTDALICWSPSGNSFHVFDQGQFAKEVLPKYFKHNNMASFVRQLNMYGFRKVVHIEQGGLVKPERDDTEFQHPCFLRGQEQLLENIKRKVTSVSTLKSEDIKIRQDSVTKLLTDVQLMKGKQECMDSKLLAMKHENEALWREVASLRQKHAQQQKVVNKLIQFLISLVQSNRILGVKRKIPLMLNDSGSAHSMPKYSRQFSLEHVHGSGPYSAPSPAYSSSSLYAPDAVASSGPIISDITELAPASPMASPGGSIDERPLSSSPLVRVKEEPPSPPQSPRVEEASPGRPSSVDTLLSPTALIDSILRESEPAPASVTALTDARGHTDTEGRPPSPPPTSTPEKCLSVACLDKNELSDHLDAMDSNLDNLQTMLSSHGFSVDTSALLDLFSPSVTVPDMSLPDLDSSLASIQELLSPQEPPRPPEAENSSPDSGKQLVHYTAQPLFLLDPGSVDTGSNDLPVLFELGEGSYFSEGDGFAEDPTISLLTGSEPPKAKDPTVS
In short: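 Liver-derived HepG2 cells carry transiently introduced multiple reporter units governed by cis promoters. Reporter RNA measured 24 h post-dose through reverse transcription, PCR amplification, fluorescent labelling and capillary electrophoresis, normalised to DMSO.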

[9] = ATG_MRE_CIS: Attagene CIS-FACTORIAL HepG2 Assay for human Metal Responsive Element (MRE) (AID 2282954); settings: HepG2 MRE cis-reporter transcription, Attagene multiplex; actives raise or lower the signal
In short: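 Cells were transfected with cis-promoter reporter transcription units, then dosed for 24 h. RNA was reverse-transcribed, amplified, fluorescently labelled and resolved by capillary electrophoresis, and activity was fitted in both directions relative to DMSO.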

[10] = ATG_PBREM_CIS: Attagene CIS-FACTORIAL HepG2 Assay for human Phenobarbital-responsive Enhancer Module (PBREM) (AID 2282955); settings: HepG2 PBREM cis-reporter, Attagene multiplexed transcription; actives raise or lower the signal
In short: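 HepG2 cells transiently transfected with multiple cis-regulated reporter transcription units; endogenous factor activity at the PBREM element measured as reporter mRNA 24 h after dosing, via RT-PCR and capillary electrophoresis of fluorescent fragments; bidirectional fitting versus DMSO.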

[11] = molecular target: Paired box protein Pax-6 (Homo sapiens) (UniProt P26367); assay: ATG_Pax6_CIS: Attagene CIS-FACTORIAL HepG2 Assay for human Paired Box 6 (PAX6) (AID 2282956); settings: HepG2 CIS-FACTORIAL PAX6 reporter transcription, RNA readout; actives raise or lower the signal
Chain of Paired box protein Pax-6 (Homo sapiens) (P26367 whole entry, looked up): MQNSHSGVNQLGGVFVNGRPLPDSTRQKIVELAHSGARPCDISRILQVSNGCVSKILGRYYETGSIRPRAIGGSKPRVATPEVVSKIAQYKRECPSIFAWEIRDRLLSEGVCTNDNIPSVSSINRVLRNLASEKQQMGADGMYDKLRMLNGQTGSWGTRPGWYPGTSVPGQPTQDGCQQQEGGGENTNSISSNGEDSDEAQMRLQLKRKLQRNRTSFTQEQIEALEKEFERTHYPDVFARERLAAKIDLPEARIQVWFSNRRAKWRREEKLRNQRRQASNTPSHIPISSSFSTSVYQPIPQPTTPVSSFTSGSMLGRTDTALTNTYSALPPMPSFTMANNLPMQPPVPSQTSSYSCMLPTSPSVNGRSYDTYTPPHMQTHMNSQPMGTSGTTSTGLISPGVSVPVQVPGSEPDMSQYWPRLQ
In short: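 Read-out is reporter transcript level, measured by RT-PCR with fluorescent primer extension and capillary electrophoresis after 24 h dosing of transfected HepG2 cells. Activity in either direction fitted relative to DMSO control.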

[12] = ATG_PXRE_CIS: Attagene CIS-FACTORIAL HepG2 Assay for human Pregnane X Receptor Element (PXRE) (AID 2282957); settings: HepG2 Attagene CIS-FACTORIAL PXRE reporter, mRNA; actives raise or lower the signal
In short: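 Bidirectional activity, baselined to DMSO, derived from reporter mRNA fluorescence (RT-PCR plus capillary electrophoresis) in HepG2 cells bearing cis-promoter reporter units, 24 h exposure.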

[13] = ATG_RORE_CIS: Attagene CIS-FACTORIAL HepG2 Assay for human RAR-related Orphan Receptor Element (RORE) (AID 2282959); settings: HepG2 Attagene cis-factorial RORE reporter, mRNA; actives raise or lower the signal
In short: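 HepG2 cells transiently transfected with multiple cis-element reporter transcription units, exposed to chemical for 24 h. Reporter mRNA quantified by RT-PCR, 6-FAM primer-extension labeling, HpaI digestion and capillary electrophoresis; bidirectional fit versus DMSO baseline.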

[14] = ATG_Sox_CIS: Attagene CIS-FACTORIAL HepG2 Assay for human SRY-box transcription factor (SOX) (AID 2282960); settings: HepG2 Attagene cis-factorial SOX reporter, mRNA; actives raise or lower the signal
In short: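 HepG2 cells transiently transfected with cis-element-driven multiple reporter transcription units, dosed 24 h; reporter mRNA measured by RT-PCR, FAM labelling, HpaI digestion and capillary electrophoresis. Bidirectional fit versus DMSO baseline.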

[15] = molecular target: Transcription factor Sp1 (Homo sapiens) (UniProt P08047); assay: ATG_Sp1_CIS: Attagene CIS-FACTORIAL HepG2 Assay for human Specificity Protein 1 (Sp1) (AID 2282961); settings: HepG2 Sp1 cis-reporter transcription, actives raise or lower the signal
Chain of Transcription factor Sp1 (Homo sapiens) (P08047 whole entry, looked up): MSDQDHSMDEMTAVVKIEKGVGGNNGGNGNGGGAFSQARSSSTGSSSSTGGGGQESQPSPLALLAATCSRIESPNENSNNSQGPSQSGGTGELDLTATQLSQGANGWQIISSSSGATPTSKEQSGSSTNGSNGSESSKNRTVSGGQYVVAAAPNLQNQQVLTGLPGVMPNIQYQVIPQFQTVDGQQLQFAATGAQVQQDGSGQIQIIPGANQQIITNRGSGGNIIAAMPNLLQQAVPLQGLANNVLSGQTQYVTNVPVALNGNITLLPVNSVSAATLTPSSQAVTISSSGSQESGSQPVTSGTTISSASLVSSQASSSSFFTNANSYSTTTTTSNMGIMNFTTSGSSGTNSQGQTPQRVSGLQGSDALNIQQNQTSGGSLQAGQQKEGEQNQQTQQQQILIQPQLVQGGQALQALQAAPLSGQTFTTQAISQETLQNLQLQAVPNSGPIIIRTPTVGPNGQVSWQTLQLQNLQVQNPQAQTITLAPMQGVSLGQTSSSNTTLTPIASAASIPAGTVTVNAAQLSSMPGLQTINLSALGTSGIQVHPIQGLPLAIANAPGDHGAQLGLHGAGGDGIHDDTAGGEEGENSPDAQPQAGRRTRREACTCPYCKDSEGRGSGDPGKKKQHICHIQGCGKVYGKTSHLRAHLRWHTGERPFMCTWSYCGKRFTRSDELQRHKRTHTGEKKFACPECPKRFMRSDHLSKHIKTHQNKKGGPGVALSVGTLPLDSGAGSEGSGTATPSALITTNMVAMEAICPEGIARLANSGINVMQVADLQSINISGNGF
In short: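 HepG2 cells transiently transfected with multiple reporter transcription units driven by cis-regulatory elements; Sp1-responsive reporter mRNA measured 24 h after dosing by RT-PCR and capillary electrophoresis fluorescence, fitted bidirectionally against DMSO baseline.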

[16] = ATG_SREBP_CIS: Attagene CIS-FACTORIAL HepG2 Assay for human Sterol Regulatory Element Binding (SREBP) (AID 2282962); settings: HepG2 Attagene cis-factorial SREBP reporter, mRNA; actives raise or lower the signal
In short: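 Endogenous SREBP activity read as cis-element-driven reporter transcript in transiently transfected HepG2, 24 h post-dosing; quantified via RT-PCR plus capillary electrophoresis of fluorescent fragments. Gain or loss of signal fitted relative to DMSO baseline.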

[17] = molecular target: Signal transducer and activator of transcription 3 (Homo sapiens) (UniProt P40763); assay: ATG_STAT3_CIS: Attagene CIS-FACTORIAL HepG2 Assay for human Signal Transducer and Activator of Transcription 3 (STAT3) (AID 2282963); settings: HepG2, Attagene cis-factorial STAT3 reporter transcription; actives raise or lower the signal
Chain of Signal transducer and activator of transcription 3 (Homo sapiens) (P40763 whole entry, looked up): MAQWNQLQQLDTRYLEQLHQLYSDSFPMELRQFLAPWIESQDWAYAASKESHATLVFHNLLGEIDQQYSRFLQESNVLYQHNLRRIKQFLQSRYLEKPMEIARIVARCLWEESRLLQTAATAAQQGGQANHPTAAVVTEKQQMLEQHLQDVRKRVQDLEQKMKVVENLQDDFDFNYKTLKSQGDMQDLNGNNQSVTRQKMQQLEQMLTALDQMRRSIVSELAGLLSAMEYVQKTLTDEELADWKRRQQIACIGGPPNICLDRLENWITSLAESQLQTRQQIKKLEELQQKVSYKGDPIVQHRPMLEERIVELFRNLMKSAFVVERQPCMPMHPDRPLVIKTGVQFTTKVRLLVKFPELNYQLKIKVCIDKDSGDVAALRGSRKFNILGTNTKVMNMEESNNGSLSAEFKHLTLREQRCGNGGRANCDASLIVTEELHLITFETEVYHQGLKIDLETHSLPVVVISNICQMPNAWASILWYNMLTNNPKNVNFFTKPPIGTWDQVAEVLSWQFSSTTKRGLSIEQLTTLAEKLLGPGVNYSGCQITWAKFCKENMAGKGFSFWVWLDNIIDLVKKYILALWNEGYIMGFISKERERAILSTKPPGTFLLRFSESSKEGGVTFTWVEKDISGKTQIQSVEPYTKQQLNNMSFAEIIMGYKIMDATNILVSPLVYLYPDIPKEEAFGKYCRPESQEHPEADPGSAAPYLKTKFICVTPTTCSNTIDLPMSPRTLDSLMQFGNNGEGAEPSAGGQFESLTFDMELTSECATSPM
In short: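 HepG2, MRTU-transfected, 24 h dosing. RNA → RT → PCR → FAM label → HpaI → CE. Bidirectional fit vs DMSO.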

[18] = ATG_TA_CIS: Attagene CIS-FACTORIAL HepG2 Assay for human TA Basal Promoter (AID 2282964); settings: HepG2 Attagene CIS-factorial TA basal promoter reporter; actives raise or lower the signal
In short: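 Background internal-marker endpoint from a 52-component HepG2 cis-reporter panel. Cells treated 24 h; reporter transcripts quantified via RT-PCR and CE fluorescence against DMSO baseline.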

[19] = ATG_TCF_b_cat_CIS: Attagene CIS-FACTORIAL HepG2 Assay for human T-Cell-Factor with beta-catenin (TCF/b-cat) (AID 2282965); settings: HepG2 TCF/beta-catenin cis-reporter transcription, actives raise or lower the signal
In short: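 Using capillary electrophoresis as the read-out, labelled reporter cDNA fragments from transiently transfected HepG2 were sized and quantified. Exposure lasted 24 hours; activity in either direction was referenced to DMSO.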

[20] = ATG_PPRE_CIS: Attagene CIS-FACTORIAL HepG2 Assay for human Peroxisome Proliferator-activated Response Element (PPRE) (AID 2282958); settings: HepG2 PPRE cis-element reporter, Attagene transcription factor profiling; actives raise or lower the signal
In short: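 HepG2 cells transiently transfected with multiplexed cis-element reporter units measure endogenous transcription factor activity. After 24 h compound exposure, reporter mRNA is quantified by RT-PCR, 6-FAM labeling, HpaI digestion and capillary electrophoresis; bidirectional fits are made against DMSO baseline.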

Measured: AC50

CC(C)(C)OOC(C)(C)C
not listed: [20]
inactive: all other assays above

O=C(O)C(F)(F)OC(F)(F)C(F)(F)OC(F)(F)C(=O)O
not listed: [12]
inactive: all other assays above

OCC(F)(F)OC(F)(F)C(F)(F)OC(F)(F)CO
active: [12] 74.8 µM
not listed: [16]
inactive: all other assays above

Cc1ccc2c(c1N)C(=O)c1ccccc1C2=O
active: [12] 4.09 µM
not listed: [16]
inactive: all other assays above

Clc1ccc(Oc2ccccc2)cc1
inactive: all assays above

ClC(Cl)(Cl)c1ccccc1
active: [12] 62.9 µM
not listed: [20]
inactive: all other assays above

COP(=O)(CCC(=O)NCO)OC
inactive: all assays above

CCCCOCC1CO1 (stereo not given)
inactive: all assays above

CCOP(=S)(OCC)SCn1nnc2ccccc2c1=O
active: [8] 166 µM | [9] 78.5 µM | [10] 1.32 µM | [12] 0.673 µM
not listed: [16] | [19] | [20]
inactive: all other assays above

COP(N)(=S)OC
active: [12] 47 µM
not listed: [20]
inactive: all other assays above

Oc1ccc(I)cc1
not listed: [19] | [20]
inactive: all other assays above

COC(N)=O
active: [6] 100 µM
not listed: [19] | [20]
inactive: all other assays above

O=P(OCC(Br)CBr)(OCC(Br)CBr)OCC(Br)CBr (stereo not given)
active: [3] 10.3 µM | [6] 16.3 µM | [9] 24.9 µM | [11] 19.6 µM | [12] 0.0674 µM | [16] 22.9 µM | [18] 11.8 µM
not listed: [13] | [20]
inactive: all other assays above
